Results filed as inconclusive are left out. The source made the active and inactive calls. How the source made its calls: active means hit-call score of the fitted dose curve at least 0.9, where 1 is the maximum; inconclusive means response in the unintended direction; inactive means score below 0.9.
biological target: AR (gene 367) (UniProt P10275); test: ACEA_AR_antagonist_80hr: ACEA Biosciences xCELLigence Real-Time Cell Analysis on Androgen Receptor Antagonism for Proliferation (AID 2283787);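 further: 22Rv1 human prostate cancer cells with growth followed by electrical impedance; hits lower the impedance growth signal relative to DMSO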
Method in brief: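 Impedance-based real-time growth of 22Rv1 prostate cells, read 80 h after dosing. Eight concentrations, 1:4 series, top 100 uM final (0.5% DMSO), n = 2; signal decrease scored against DMSO.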

Sequence of AR (gene 367) (P10275 whole entry, looked up): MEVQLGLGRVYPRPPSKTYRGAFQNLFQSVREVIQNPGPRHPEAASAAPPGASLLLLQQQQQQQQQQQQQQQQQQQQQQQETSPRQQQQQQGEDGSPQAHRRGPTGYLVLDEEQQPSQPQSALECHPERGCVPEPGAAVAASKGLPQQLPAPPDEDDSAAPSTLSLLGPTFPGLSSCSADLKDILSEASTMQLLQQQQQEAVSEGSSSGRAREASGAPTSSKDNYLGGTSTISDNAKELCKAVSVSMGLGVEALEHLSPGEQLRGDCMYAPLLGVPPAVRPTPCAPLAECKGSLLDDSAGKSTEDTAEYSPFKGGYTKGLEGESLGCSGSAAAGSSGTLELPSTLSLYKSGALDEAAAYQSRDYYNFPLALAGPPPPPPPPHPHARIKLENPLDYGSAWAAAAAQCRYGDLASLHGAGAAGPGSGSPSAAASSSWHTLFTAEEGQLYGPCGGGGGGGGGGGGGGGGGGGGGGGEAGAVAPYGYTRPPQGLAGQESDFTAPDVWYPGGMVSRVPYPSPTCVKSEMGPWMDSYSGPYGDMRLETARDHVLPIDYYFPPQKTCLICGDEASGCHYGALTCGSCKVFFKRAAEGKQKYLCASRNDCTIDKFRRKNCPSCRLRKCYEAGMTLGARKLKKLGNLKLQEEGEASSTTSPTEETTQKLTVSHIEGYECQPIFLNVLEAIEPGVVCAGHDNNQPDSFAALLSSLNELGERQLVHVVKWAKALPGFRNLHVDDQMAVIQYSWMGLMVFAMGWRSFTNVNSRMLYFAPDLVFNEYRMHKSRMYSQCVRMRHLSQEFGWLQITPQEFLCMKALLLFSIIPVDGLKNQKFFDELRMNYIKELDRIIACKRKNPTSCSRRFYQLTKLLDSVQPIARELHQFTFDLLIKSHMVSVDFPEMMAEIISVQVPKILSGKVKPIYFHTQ

SMILES	AC50	outcome
O=c1cc(-c2ccccc2)oc2ccccc12	0.0284 µM (active)	–
CCCCC/C=C\CCC=O	–	inactive
Oc1ccc(Cl)cc1Cc1cc(Cl)ccc1O	10.2 µM (active)	–
CC(C)(C)c1ccc(-c2ccc(C(C)(C)C)cc2)cc1	–	inactive
CC(C)=CCC[C@H](C)CCO	–	inactive
CC(C)c1ccc2cc(C(C)C)ccc2c1	–	inactive
CCCc1ccc(OC)cc1	–	inactive
